PubChem BioAssay AID1985 (Southern Research Specialized Biocontainment Screening …, 2009)
Screen size: about 2,300 compounds; about 1,000 (43%) were called active. So high a share suggests a set chosen from earlier hits. This is one part of the list. Measured potencies and affinities stand elsewhere. Unmarked numbers belong to inactive results. The rule behind the calls is not given here.

test: PhoP regulon inhibitor project modified counter assay, GFP fluorescence readout, dose response (AID 1985); settings: S. Typhi, 4 h; series mostly up to 150 µM; inhibition: at the top concentration

SMILES | inhibition
CNc1ccc(SC#N)cc1 | 30.1%
O=C(CCn1cccc1)Nc1ccc(OC(F)(F)F)cc1 | -1.93%
NC1=NC2(CCCCC2)n2c(nc3ccccc32)N1 | -8.01%
COc1ccc(NC2=Nc3ccccc3CC2)cc1 | 11.2%
Cc1ccc(C(=O)NCC(=O)NCCc2ccc(S(N)(=O)=O)cc2)s1 | 10.8%
CCN1C(=O)N/C(=C/c2cc(C)n(Cc3ccccc3)c2C)C1=O | 30.9%
N=c1ccccn1CC(O)COc1ccccc1 (centres undefined) | -17.7%
Cc1c(Cl)cccc1NC(=O)C1CCN(S(C)(=O)=O)CC1 | -19.9%
Cc1ccc(N(C(=O)c2sc(C)nc2C)C(C(=O)NCc2ccco2)c2ccccc2)cc1 (centres undefined) | -2.74%
Fc1cccc(Cl)c1CSc1ccc(-c2ccco2)nn1 | -8.68%
CC(=O)Nc1ccc(NC(=O)CSc2ccc(-c3ccco3)nn2)cc1 | -9.15%
Cc1ccc(C)c(NC(=O)CSc2nnc([C@@H](N)Cc3c[nH]c4ccccc34)o2)c1 | 22.6%
Cc1cccc(OCC(=O)Nc2nonc2NC(=O)COc2cccc(C)c2)c1 | 18.1%
COc1ccccc1NC(=O)Cn1c(=O)n(CCc2c[nH]c3ccccc23)c(=O)c2cccnc21 | 2.09%
CC(C)CC(=O)N1CCN(C(=O)CCC2CCCC2)CC1 | 1.22%
CC(C)c1ccc(C2C(C#N)=C(N)Oc3c2oc(CO)cc3=O)cc1 (centres undefined) | 32.6%
CNS(=O)(=O)c1cc(OC)ccc1OC | -17.8%
C#CC[N+]1(CC#Cc2ccc(C#CC[N+]3(CC#C)CCOCC3)cc2)CCOCC1 | 36%
Nc1c(-c2ccccc2)sc2ccc3ccccc3[n+]12 | -6.95%
CCc1ccc(Nc2n[n+](-c3ccccc3)c(-c3c(Cl)cccc3Cl)s2)cc1 | 22.9%
C(=N\Nc1nc2ccccc2[nH]1)/c1ccc2ncccc2c1 | 22.9%
O=C(O)COc1ccc(/C=C/c2nc3ccc([N+](=O)[O-])cc3s2)cc1 | 24.7%
COC(=O)CC1C(=O)NCCN1C(=O)CSc1nc2ccc([N+](=O)[O-])cc2s1 (centres undefined) | -5.58%

SMILES | inhibition
Cc1cccc(NC(=O)c2ccccc2Br)n1 | 7.12%
O=C(N/N=C/c1cccnc1)c1ccc([N+](=O)[O-])cc1Cl | 20.2%
Cc1cc(=O)n2nc(N3CCCC(C(=O)NC4CCCCC4C)C3)sc2n1 (centres undefined) | -11%
COC(=O)c1ccc(Cn2cnc3ccccc3c2=O)cc1 | -24.3%
CCCCn1c(NCc2ccccc2NS(=O)(=O)c2ccc(C)cc2)nc2ccccc21 | 0.61%
N#CCCn1c2ccccc2c2nc3ccccc3nc21 | -14.3%
CCCCn1c(NS(=O)(=O)c2ccc(C)cc2)c(S(=O)(=O)c2ccccc2)c2nc3ccccc3nc21 | 16.6%
CCOC(=O)CSc1nc(-c2ccccc2)nc2ccccc12 | -13.8%
O=S(=O)(Nc1c(S(=O)(=O)c2ccccc2)c2nc3ccccc3nc2n1C1CCCCC1)c1ccccc1 | 10.3%
Cc1cccc(S(=O)(=O)c2c(N)n(/N=C/c3ccccc3)c3nc4ccccc4nc23)c1 | -12%
CCC(=O)N(Cc1cc2cc(OC)ccc2[nH]c1=O)c1ccc(C)cc1C | -1.85%
O=C(CCS(=O)(=O)c1ccccc1)Nc1ccc2c(c1)C(=O)NC2=O | -8.55%
Cc1ccc2nsnc2c1S(=O)(=O)NCc1ccc2c(c1)OCO2 | -19.2%
c1cncc(CSc2ccc(-c3cccs3)nn2)c1 | 21.3%
c1ccc2c(c1)CCN(c1nc3ccccc3n3cnnc13)C2 | -0.2%
COc1ccc2c(c1OC)C(=O)N(c1ccc(C)cc1)C2=O | -3.73%
Cc1cc(C(F)F)n2nc(C(=O)Nc3cc(C)on3)nc2n1 | -28.2%
Cc1[nH]nc2c1C(C1CC=CCC1)C(C#N)=C(N)O2 (centres undefined) | -24.6%
COc1ccc(-n2c3c(cc(C(=O)Nc4cccc(C)n4)c2=O)C(=O)CC(C)(C)C3)cc1 | 8.22%
CC1(C)CC(=O)C2=C(C1)N(c1ccc(F)cc1)C(=O)CC2c1ccsc1 (centres undefined) | -3.27%
CCc1ccc(NC2=NCCCS2)cc1 | 33.4%
CCCCN(C)C(=O)c1ccc(S(=O)(=O)N2CCOCC2)cc1 | -15%
CSc1ccc(NC(=O)C(C)N2CCN(C)CC2)cc1 (centres undefined) | 20.9%

SMILES | inhibition
Nc1nc(SCC(=O)Nc2ccc3c(c2)CCC3)n[nH]1 | 24.4%
CCCCC(=O)Nc1ccc2c(c1)C(=O)NC2=O | 3.13%
Cc1cc(C)c2c(=O)[nH]c(SCC(=O)N3CCCCC3)nc2n1 | 12.4%
CC(C)c1c(O)nc(SCC(=O)N2CCOCC2)[nH]c1=O | 15.7%
CCCC1(c2ccccc2)NC(=O)N(CC(=O)Nc2cc(S(=O)(=O)N3CCOCC3)ccc2Cl)C1=O (centres undefined) | -10.2%
CN1Cc2ccccc2N(CC(=O)NCc2ccccc2)C1=O | 17.8%
O=C(CC1(O)C(=O)Nc2ccc(Br)cc21)c1ccc2c(c1)OCO2 (centres undefined) | -18.1%
CCOC(=O)CNC(=O)Cn1c(C)cc2ccccc2c1=O | -9.62%
CCn1c(=N)n(CC(=O)c2ccc(OC)cc2)c2ccccc21 | 26%
O=C(CN(Cc1ccco1)C(=O)CNS(=O)(=O)c1ccc(Cl)cc1)NCc1ccc(F)cc1 | -0.77%
CCN1CCN(CC(=O)Nc2ccc(C)c(Br)c2)CC1 | 10.2%
CS(=O)(=O)N(CCc1ccccc1)CC(=O)Nc1ccc2c(c1)OCO2 | -15.3%
CCN(CC)CCn1nc(C)nc1-c1ccccc1O | 27.2%
C/C(=N\Nc1ccc(C)c(Cl)c1)c1cccnc1 | -11.4%
Clc1ccc(Nc2nc(C3CC3)cs2)cc1 | 12%
Cc1ccc(NC2=NCCCS2)cc1Cl | 38%
CCc1nc(SCC(=O)Nc2ccc(N(C)C)cc2)c2ccccc2n1 | -3.05%
c1ccc2oc(-c3ccc(Nc4nc(N5CCCCC5)nc(N5CCOCC5)n4)cc3)nc2c1 | -13.3%
Nc1nc(N2CCN(c3ccccn3)CC2)nc2ccccc12 | 1.19%
O=C(CN1C2=NCCN2c2ccccc21)c1ccc2c(c1)OCO2 | 9.44%
CN(C)C(/C=C/Nc1ccc(F)cc1F)=C(C#N)C#N | -10.3%
CCOc1ccc(NC(=O)CN(C)C(=O)c2ccccc2CCc2ccccc2)cc1OCC | -32.9%
CC(C)CC(=O)Nc1ccc(-c2cn3cccnc3n2)cc1 | 14.1%

SMILES | inhibition
CCOc1ccc(-c2nc(N)ncc2-c2ccccc2)c(O)c1 | 18.8%
CCOc1ccc(NC(N)=O)cc1 | 15.4%
Cc1ccc(Cn2c(=N)c(C(=O)NCc3ccco3)cc3c(=O)n4ccccc4nc32)cc1 | 16.6%
CCn1cnc2cc(NCc3ccc(Br)cc3)ccc21 | 15.8%
NC(=O)CN1N=C(c2cc(Cl)sc2Cl)CSC1=O | 4.36%
CN1C(=O)c2ccc(NC(=O)C3CCCCC3)cc2C1=O | -8.71%
COc1ccc(C(=O)Nc2cc3c(cc2OC)CCCC3)cc1Br | -5.35%
CCCCN(CCCC)CCNC(=O)CSCc1ccc(C)cc1 | -17.4%
COCc1[nH]nc2c1C(c1ccc(OC)cc1)C(C#N)=C(N)O2 (centres undefined) | -3.75%
COc1ccccc1NC(=O)Cn1cnc2c(nnn2-c2ccc(C)cc2)c1=O | -10.9%
COc1cccc(/C=N/NC(=O)CNC(=O)CCc2ccccc2)c1O | 24.4%
CCCCn1cnc2cc(NCc3cccc(OC)c3O)ccc21 | 28.6%
COc1cccc(/C=N/NC(=O)CO/N=C(\C)c2cccs2)c1OC | 34.1%
Cc1ccc(C)c2[nH]c(=O)c(CN(Cc3cccnc3)C(=S)NCc3ccco3)cc12 | -16.5%
C=CCn1c(NC(C)c2cc(Cl)ccc2O)nc2ccccc21 (centres undefined) | -14.7%
COc1ccc(C2=NN3C(=O)c4c(ccc(OC)c4OC)C3C2)cc1 (centres undefined) | 9.8%
O=C(NCc1cccnc1)c1ccc(Cl)cc1[N+](=O)[O-] | -10.5%
O=C(NCc1cccnc1)C1c2ccccc2C(=O)N1Cc1ccccc1 (centres undefined) | -16.2%
Clc1ccc(Cn2cc(Br)cn2)cc1Cl | 3.19%
C=C(C)Cn1c(-c2ccc(OC)cc2)nc2ccccc21 | 3.51%
COC(=O)Cn1c(=O)c(C)nc2ccccc21 | -9.43%
COc1ccc(N2CCN(C(=O)c3cc4c(s3)-c3ccccc3S(=O)(=O)C4)CC2)cc1 | -14.6%
CCCC(=O)Nc1c2c(nn1-c1ccc(C)cc1C)CSC2 | 1.8%

SMILES | inhibition
CN(C)C(=O)COC(=O)/C=C/c1ccccc1[N+](=O)[O-] | -11.5%
Oc1ccc(C2NCc3ccccc3-n3cccc32)cc1Cl (centres undefined) | -0.67%
COC(=O)C(NC(C)=O)(Nc1nc2c(s1)CCCC2)C(F)(F)F (centres undefined) | -28.5%
CCN1CCN(CCCNC(=O)c2ccc(/C=C3/Sc4ccccc4N(Cc4ccccc4F)C3=O)cc2)CC1 | 33.6%
CCN1CCN(CCNC(=O)c2ccc(/C=C3/Sc4ccccc4N(Cc4cccc(C)c4)C3=O)cc2)CC1 | 12.9%
S=C1NCN(C2CCCCC2)CN1c1ccccc1 | 36.9%
CC(=O)C1C(c2ccc(OC(F)F)cc2)NC(=O)NC1(O)C(F)(F)F (centres undefined) | 3.26%
COc1ccc(C2C3=C(CC(C)(C)CC3=O)Nc3cc4c(cc32)OCO4)cc1 (centres undefined) | 1.35%
CCc1nc(C)ccc1OCC(=O)NCCCN(C)C | 2.34%
CCc1nc(C)ccc1OCC(=O)N(CC)CC | 11.3%
Cc1cc(C)n(/N=C/c2cc(Cl)cc(Cl)c2O)c(=O)c1 | 23.2%
CC1CCN(C(=O)C2CCCN(S(C)(=O)=O)C2)CC1 (centres undefined) | -2.3%
NC(=O)c1ccc[n+](CC(=O)c2cccc([N+](=O)[O-])c2)c1 | -10.5%
Cc1ccc(C(=O)Nc2ccc3c(c2)ncn3C)cc1 | 36.9%
COc1cccc(/C=N/NC(=O)CNC(=O)COc2cccc(C)c2)c1O | 14.2%
COc1ccc(/C=N/NC(=O)c2cccnc2)c(C(=O)O)c1OC | -1.18%
CCCC1=C(C(=O)OCC)C(c2ccc(O)cc2)n2ncnc2N1 (centres undefined) | 3.12%
O=C(CCc1nc2ccccc2s1)NC1CCOC1=O (centres undefined) | 11.8%
COc1ccc(CCNC(=O)CSc2ccc(-c3ccncc3)nn2)cc1 | -11.4%
COC(=O)c1ccc(NC(=O)CO/N=C2\CCCc3nonc32)cc1 | 0.85%
Cc1ccc2cc(-c3noc(C4CCCO4)n3)c(=O)[nH]c2c1 (centres undefined) | -6.59%
CC(C)c1ccc2oc(=O)cc(CN3CCN(c4ccc(F)cc4)CC3)c2c1 | -5.48%
